The record followed here is PubChem BioAssay (NCATS).

Values joined by “and” are separate entries in the source; they are usually repeats but may differ in a detail not shown here. Identical values can stand only once. Inconclusive results are not listed. Where a structure was tested more than once in an assay, its records may differ in their call. Active and inactive are the calls of the source. Unless noted, calls follow the shape of the dose curve; as a rule, active = well fitted curve in the direction sought with a large enough effect; inconclusive = small, poorly fitted or top-dose-only effect, or another doubt; inactive = no such curve, though single readings can be large; an effect the other way counts as inactive or inconclusive.

The nature of assay [1]: Primary qHTS for inhibitors of nuclear receptor binding SET domain protein 2 (NSD2) in an RCH-ACV wild type WT cells (2C) (AID 1645877). Also: nearly all actives have a fitted effect of over 70% in size. Also: potency is read from the fitted curve at half-maximal effect. For orientation: Quantitative high-throughput screening tests each substance at several concentrations.
The target of assay [2] is Glutathione peroxidase 1 (Homo sapiens) (UniProt P07203). Put plainly: Primary qHTS Assay for Inhibitors of Recombinant Selenoprotein Glutathione Peroxidase 1 (GPX1) (AID 1845191). Also: nearly all actives have a fitted effect of over 65% in size. Also: potency is read from the fitted curve at half-maximal effect. The method, boiled down: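 Recombinant GPX1 (10 nM final) was preincubated with compound for 30 min at room temperature, then reacted with 1 mM GSH, 0.5 mM CHP, 0.5 mM NADPH and 100 nM glutathione reductase; NADPH fluorescence (340/450 nm) was read at 0 and 15 min.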

In assay [3] the target is Phospholipid hydroperoxide glutathione peroxidase GPX4 (Homo sapiens) (UniProt P36969). Put plainly: Primary qHTS Assay for Inhibitors of Recombinant Selenoprotein Glutathione Peroxidase 4 (GPX4) (AID 1845192). Also: nearly all actives have a fitted effect of over 65% in size. As to activity change, negative = inhibition: % is scaled to controls: 0 for no effect and ±100 for the full control effect. A digest of the protocol: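 GR-coupled readout: 100 nM GR, 1 mM GSH, 0.5 mM NADPH; NADPH fluorescence (ex 340/em 450 nm) read at t=0 and after 15 min RT. GPX4 200 nM, preincubated 30 min with compound; substrate 0.5 mM CHP.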

Assay [4] deals with Luciferin 4-monooxygenase (Photinus pyralis) (UniProt P08659). Put plainly: Primary firefly luciferase (FLuc) qHTS assay for identification of artifact compounds. (AID 1845220). Also: nearly all actives have a fitted effect of over 60% in size. Also: potency is read from the fitted curve at half-maximal effect.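 As to activity change, negative = inhibition: plate controls were DMSO vehicle for no effect and no enzyme for full effect.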 A digest of the protocol: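 Reaction readout was CCD-imaged luminescence, taken 5 min after adding 10 nM purified firefly enzyme to compound-treated wells holding 10 uM luciferin and ATP in pH 7.6 buffer.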

Assay [5] deals with Rap guanine nucleotide exchange factor 3 (Homo sapiens) (UniProt O95398). Put plainly: Confirmatory qHTS for antagonist of cAMP-regulated guanine nucleotide exchange factor 3 (EPAC1) (AID 1645880).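 Also: plate controls were DMSO only for no effect and full effect of the ATA control for full effect; nearly all actives have a fitted effect of over 55% in size.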 The method, boiled down:
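Nucleotide exchange uses 100 nM EPAC1, 250 nM RAP1B-BODIPY-GDP and 50 uM GDP, with compounds in a concentration-titration series. After 5 min at room temperature, fluorescence (480 nm ex/540 nm em) is read every 5 min for 30 min. Data are normalized to control ATA and DMSO.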

Assay [6] has the same target. Put plainly: Confirmatory qHTS for agonist of cAMP-regulated guanine nucleotide exchange factor 3 (EPAC1) (AID 1645881).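 Also: EPAC1 catalysed release of BODIPY-GDP from Rap1B seen as fluorescence loss; 100% = effect of cAMP agonist control; nearly all actives have a fitted effect of over 75% in size.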
Assay [7] has as its target Rap guanine nucleotide exchange factor 4 (Homo sapiens) (UniProt Q8WZA2). Put plainly: Confirmatory qHTS for agonist of cAMP-regulated guanine nucleotide exchange factor 4 (EPAC2) (AID 1645884).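 Also: nucleotide exchange releases bodipy-GDP from Rap1 and this lowers its fluorescence; % is scaled to controls: 0 for no effect and ±100 for the full control effect; nearly all actives have a fitted effect of over 65% in size.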
For assay [8], the target named is Catechol O-methyltransferase (Homo sapiens) (UniProt P21964). Put plainly: Confirmatory Screen for Target Class Profiling of Small Molecule Inhibitors of Methyltransferases (AID 1745852; calls by dose curve; as to activity change, negative = inhibition: % is scaled to controls: 0 for no effect and ±100 for the full control effect). Conditions: MTase-Glo luminescence, SAH detection, recombinant enzyme; measured here: COMT max response; stronger effect = lower value.
Assay [9] has as its target Guanidinoacetate N-methyltransferase (Homo sapiens) (UniProt Q14353). The description is as above. Conditions: MTase-Glo luminescence, SAH detection, recombinant enzyme; activity change, negative = inhibition: at 57.3 µM (top of the series) unless noted.
For assay [10], the target named is Nicotinamide N-methyltransferase (Homo sapiens) (UniProt P40261). Described as above. The note with it: MTase-Glo luminescence, SAH detection, recombinant enzyme; measured here: NNMT max response; stronger effect = lower value.
Assay [11] has as its target Phenylethanolamine N-methyltransferase (Homo sapiens) (UniProt P11086). The description is as above. Conditions: MTase-Glo luminescence, SAH detection, recombinant enzyme; measured here: PNMT max response; stronger effect = lower value.
Assay [12] deals with Metallo-beta-lactamase type 2 (Klebsiella pneumoniae) (UniProt C7C422). Put plainly: qHTS to identify inhibitors of the New Delhi Metallo-beta-lactamase (NDM): assay validation screen against the NCATS LOPAC Collection (AID 1794843).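 Also: nitrocefin turnover by NDM-1 measured as 485 nm absorbance at plateau; % is scaled to controls: 0 for no effect and ±100 for the full control effect.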 A digest of the protocol:
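NDM-1 at 2 nM final in 50 mM HEPES pH 7.0 with 1 uM ZnSO4 and 0.01% Tween20 was preincubated with library compounds in DMSO. Nitrocefin (50 uM stock) was then added, and absorbance at 485 nm was read at the kinetic plateau.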

Glutathione peroxidase 1 (Homo sapiens), sequence (P07203 whole entry, looked up): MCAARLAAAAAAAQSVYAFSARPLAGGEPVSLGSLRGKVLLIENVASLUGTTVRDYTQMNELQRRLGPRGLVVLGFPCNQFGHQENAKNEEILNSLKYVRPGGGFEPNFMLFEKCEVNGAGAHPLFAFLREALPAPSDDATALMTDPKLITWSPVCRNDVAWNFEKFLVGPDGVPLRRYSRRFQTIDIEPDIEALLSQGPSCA
Phospholipid hydroperoxide glutathione peroxidase GPX4 (Homo sapiens), sequence (P36969 whole entry, looked up): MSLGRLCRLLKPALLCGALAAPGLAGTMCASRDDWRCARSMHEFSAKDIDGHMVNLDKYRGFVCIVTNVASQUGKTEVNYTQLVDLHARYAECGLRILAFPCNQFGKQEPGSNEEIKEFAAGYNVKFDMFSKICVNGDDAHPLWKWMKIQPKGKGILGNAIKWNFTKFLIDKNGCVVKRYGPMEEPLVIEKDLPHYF
Rap guanine nucleotide exchange factor 3 (Homo sapiens), sequence (O95398 whole entry, looked up): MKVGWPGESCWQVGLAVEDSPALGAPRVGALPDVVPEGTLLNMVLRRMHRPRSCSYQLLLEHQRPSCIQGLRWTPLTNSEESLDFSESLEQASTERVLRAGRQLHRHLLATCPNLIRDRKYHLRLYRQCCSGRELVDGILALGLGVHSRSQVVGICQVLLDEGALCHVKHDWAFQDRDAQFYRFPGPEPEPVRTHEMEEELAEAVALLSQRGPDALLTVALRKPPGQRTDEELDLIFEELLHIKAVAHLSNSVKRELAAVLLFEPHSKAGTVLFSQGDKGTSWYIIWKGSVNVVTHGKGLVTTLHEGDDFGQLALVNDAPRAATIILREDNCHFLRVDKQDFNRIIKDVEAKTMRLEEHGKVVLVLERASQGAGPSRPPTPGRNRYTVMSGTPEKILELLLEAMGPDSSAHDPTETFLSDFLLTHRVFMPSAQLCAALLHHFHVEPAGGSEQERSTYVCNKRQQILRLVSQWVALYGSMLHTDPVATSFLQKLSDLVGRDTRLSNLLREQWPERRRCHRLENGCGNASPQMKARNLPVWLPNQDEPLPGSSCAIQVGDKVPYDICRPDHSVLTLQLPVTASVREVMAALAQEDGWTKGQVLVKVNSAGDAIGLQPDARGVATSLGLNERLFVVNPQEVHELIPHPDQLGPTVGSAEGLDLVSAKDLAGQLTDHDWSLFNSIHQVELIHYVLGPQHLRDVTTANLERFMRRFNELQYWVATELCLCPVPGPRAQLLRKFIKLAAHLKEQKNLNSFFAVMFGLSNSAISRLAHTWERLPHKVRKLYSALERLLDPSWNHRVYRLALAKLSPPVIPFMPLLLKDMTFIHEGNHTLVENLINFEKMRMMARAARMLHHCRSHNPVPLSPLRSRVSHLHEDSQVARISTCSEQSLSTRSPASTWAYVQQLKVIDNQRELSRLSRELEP
Metallo-beta-lactamase type 2 (Klebsiella pneumoniae), sequence (C7C422 whole entry, looked up): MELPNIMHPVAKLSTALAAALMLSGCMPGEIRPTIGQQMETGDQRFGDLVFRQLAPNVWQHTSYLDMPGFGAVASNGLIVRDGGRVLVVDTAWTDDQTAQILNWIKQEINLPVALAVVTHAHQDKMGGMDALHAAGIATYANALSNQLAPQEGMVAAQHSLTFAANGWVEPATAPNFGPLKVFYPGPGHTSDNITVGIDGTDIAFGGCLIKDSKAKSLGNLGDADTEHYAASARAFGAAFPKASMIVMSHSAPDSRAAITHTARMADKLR
Catechol O-methyltransferase (Homo sapiens), sequence (P21964 whole entry, looked up): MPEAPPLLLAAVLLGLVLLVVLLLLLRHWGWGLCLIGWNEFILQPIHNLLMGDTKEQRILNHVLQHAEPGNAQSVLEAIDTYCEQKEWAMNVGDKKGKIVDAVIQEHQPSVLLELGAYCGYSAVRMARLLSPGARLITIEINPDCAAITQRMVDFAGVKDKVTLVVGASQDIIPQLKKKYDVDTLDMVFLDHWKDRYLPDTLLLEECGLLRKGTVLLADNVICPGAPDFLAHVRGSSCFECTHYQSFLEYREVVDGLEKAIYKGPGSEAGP
Phenylethanolamine N-methyltransferase (Homo sapiens), sequence (P11086 whole entry, looked up): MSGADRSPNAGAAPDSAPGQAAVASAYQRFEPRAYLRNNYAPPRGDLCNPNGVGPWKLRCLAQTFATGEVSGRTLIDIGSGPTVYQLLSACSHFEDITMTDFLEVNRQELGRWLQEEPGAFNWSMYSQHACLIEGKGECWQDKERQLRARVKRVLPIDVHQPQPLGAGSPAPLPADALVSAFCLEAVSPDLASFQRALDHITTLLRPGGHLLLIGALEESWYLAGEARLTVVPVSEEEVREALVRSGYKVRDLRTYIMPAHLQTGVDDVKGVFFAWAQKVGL
Nicotinamide N-methyltransferase (Homo sapiens), sequence (P40261 whole entry, looked up): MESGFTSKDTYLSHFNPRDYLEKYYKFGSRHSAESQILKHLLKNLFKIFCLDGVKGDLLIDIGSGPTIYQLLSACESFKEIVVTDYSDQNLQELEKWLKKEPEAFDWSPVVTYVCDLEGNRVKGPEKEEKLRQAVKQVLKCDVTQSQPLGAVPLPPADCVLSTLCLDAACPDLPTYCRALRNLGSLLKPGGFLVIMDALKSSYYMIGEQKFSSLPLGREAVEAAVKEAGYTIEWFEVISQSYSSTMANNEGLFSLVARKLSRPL
Rap guanine nucleotide exchange factor 4 (Homo sapiens), sequence (Q8WZA2 whole entry, looked up): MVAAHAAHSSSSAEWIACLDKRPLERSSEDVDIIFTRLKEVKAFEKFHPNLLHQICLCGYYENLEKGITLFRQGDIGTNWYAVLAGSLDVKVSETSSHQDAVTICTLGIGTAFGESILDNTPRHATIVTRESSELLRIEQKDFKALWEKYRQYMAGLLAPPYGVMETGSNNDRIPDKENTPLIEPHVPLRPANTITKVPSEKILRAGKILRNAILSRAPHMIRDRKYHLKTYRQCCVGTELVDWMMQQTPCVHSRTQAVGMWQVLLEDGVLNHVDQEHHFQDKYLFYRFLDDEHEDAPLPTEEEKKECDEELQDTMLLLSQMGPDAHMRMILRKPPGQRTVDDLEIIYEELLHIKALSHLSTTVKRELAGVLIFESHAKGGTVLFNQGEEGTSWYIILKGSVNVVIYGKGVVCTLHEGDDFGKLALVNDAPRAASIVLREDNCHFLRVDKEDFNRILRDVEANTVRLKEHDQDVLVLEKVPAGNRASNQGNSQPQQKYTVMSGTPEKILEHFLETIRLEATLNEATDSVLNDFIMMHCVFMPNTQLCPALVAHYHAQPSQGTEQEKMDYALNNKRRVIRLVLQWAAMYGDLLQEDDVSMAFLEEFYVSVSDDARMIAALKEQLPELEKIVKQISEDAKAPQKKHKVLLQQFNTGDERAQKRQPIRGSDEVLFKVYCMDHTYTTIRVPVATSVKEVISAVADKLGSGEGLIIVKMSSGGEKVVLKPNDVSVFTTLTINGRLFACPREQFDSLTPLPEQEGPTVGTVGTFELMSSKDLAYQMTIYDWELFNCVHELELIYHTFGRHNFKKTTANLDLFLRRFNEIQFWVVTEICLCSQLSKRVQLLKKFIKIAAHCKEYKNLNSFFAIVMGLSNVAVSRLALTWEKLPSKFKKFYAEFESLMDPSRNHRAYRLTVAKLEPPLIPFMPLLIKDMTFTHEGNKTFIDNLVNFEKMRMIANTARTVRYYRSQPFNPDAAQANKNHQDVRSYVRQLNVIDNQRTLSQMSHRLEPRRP

Consider `CC(C)C(=O)Oc1ccc(CO)cc1[C@H](CCN(C(C)C)C(C)C)c1ccccc1`, for which the Potency entry in assay [1], in [2], in assay [3] and in [4] was “inactive” in each case.
Take `CC(C)(C(=O)NCC(F)(F)C(F)(F)F)C(=O)N[C@@H]1C(=O)Nc2ccccc2-c2ccccc21`: the Potency result in [1], in [2] and in [3] was “inactive” each time.
As to `O=C1C(Cl)=C(NCCN2CCOCC2)C(=O)c2ncccc21`, the figures for the Potency in [1] and in assay [2] were 3.32 µM (active) and 9.16 µM (active), respectively. For the same molecule, the Potency entry in assay [3] was “inactive”.
`O=c1cc(-c2ccccc2)oc2cc(O)cc(O)c12`: the Potency in assay [1] was 16.6 µM (active). For the same molecule, the Potency entry in assay [2] and in assay [3] was “inactive” each time.
On to `Cc1nc(N)sc1-c1ccnc(Nc2ccc(N3CCOCC3)cc2)n1`, for which the Potency is 459 nM (active) and 468 nM (active) in assay [1]; 5.36 µM (active) in assay [4]. Further, the Potency result in assay [2] and in assay [3] was “inactive” throughout.
As to `Oc1ccc(C2=Cc3ccc(O)cc3OC2)cc1`, the Potency in assay [1] was 1.32 µM (active). Besides, the Potency entry in assay [2] and in assay [3] was “inactive” each time.
Regarding `Nc1ncnc2ccccc12`, the Potency entry in [1], in [2] and in [3] was “inactive” each time.
In the case of `CC(C)n1cnc2c(NCCCCCCNC(=O)OC(C)(C)C)nc(NCCO)nc21`, the Potency in assay [1] is 16.6 µM (active). The Potency result in assay [2] and in [3] was “inactive” in each case.
Consider `COCCOC(=O)C1=C(C)NC2=C(C(=O)CC(c3ccccc3OC)C2)C1c1cccc(O)c1` (stereo not given), for which the Potency in assay [1] is 3.72 µM (active) and 3.25 µM (active). The Potency entry in assay [2], in [3] and in [4] was “inactive” throughout.
`OC[C@@H](O)[C@H](O)[C@H](O)[C@@H](O)CO`: the Potency entry in assay [1], in assay [2] and in assay [3] was “inactive” in each case.
With `CC(=O)Oc1cc2c(s1)CCN(C(C(=O)C1CC1)c1ccccc1F)C2` (stereo not given), the Potency result in assay [1] and in assay [3] was “inactive” in each case. Moreover, the Potency in [2] was 16.1 µM (active) and inactive and 20.2 µM (active).
`CO[C@H]1C(=O)[C@]2(C)[C@@H](OC)C[C@H]3OC[C@@]3(OC(C)=O)[C@H]2[C@H](OC(=O)c2ccccc2)[C@]2(O)C[C@H](OC(=O)[C@H](O)[C@@H](NC(=O)OC(C)(C)C)c3ccccc3)C(C)=C1C2(C)C`: the Potency in assay [1] was 0.0026 µM (active). Further, the Potency result in assay [2] and in [3] was “inactive” in each case.
In the case of `O=C(N[C@@H](c1ccccc1)[C@@H]1CCCCN1)c1cccc(C(F)(F)F)c1Cl`, in [1], the Potency is 16.6 µM (active). For the same molecule, the Potency result in [2] and in [3] was “inactive” each time.
For `Nc1ncnc2c1nc(Cl)n2[C@@H]1O[C@H](CO)[C@@H](O)[C@@H]1O`, the Potency in assay [1] was 20.9 µM (active). Moreover, the Potency result in assay [2] and in [3] was “inactive” throughout.
`CCNc1cc(NC2CCC(O)CC2)nc(Nc2ccc3c(ccn3Cc3ccccc3)c2)n1` (stereo not given): the Potency in assay [1] was 3.32 µM (active). Also, the Potency result in assay [2] and in [3] was “inactive” each time.
With `Cc1ccc(Nc2cc(-c3cccc(N4C(=O)c5ccccc5C4=O)c3)ncn2)cc1NS(C)(=O)=O`, in assay [1], the Potency is 18.6 µM (active). The Potency result in [2], in [3] and in assay [4] was “inactive” in each case.
In the case of `Oc1ccc(C2CCN(c3ccnc4ccccc34)CC2)cc1O`, the Potency in assay [1] is 11.8 µM (active). Also, the Potency result in assay [2] and in assay [3] was “inactive” each time.
Consider `CN(C)Cc1cccc(N=C(c2ccccc2)c2c(O)[nH]c3cc(C(=O)N(C)C)ccc23)c1`, for which, in [1], the Potency is 14.8 µM (active). Moreover, the Potency entry in [2] and in assay [3] was “inactive” each time.
In the case of `CC(C)C(C)C=CC(C)C1CCC2C3=CC=C4CC(O)CCC4(C)C3CCC21C` (stereo not given), the Potency entry in assay [1], in assay [2] and in [3] was “inactive” in each case.
Consider `NS(=O)(=O)c1ccc(NC2=CC(=O)c3ccccc3C2=O)cc1`, for which the Potency entry in assay [1] and in assay [3] was “inactive” each time.
As to `COc1cc(Nc2ncc(F)c(Nc3ccc4c(n3)NC(=O)C(C)(C)O4)n2)cc(OC)c1OC`, the Potency in assay [1] is 1.03 µM (active) and 5.17 µM (active). Further, the Potency result in [2], in assay [3] and in assay [4] was “inactive” each time.
As to `CC(C)n1nc(-c2ccc3oc(N)nc3c2)c2c(N)ncnc21`, the Potency in assay [1] is 36.5 nM (active) and 33.2 nM (active). For the same molecule, the Potency result in assay [2], in assay [3] and in assay [4] was “inactive” in each case.
As to `c1ccc2c(Cc3c[nH]c4ccccc34)c[nH]c2c1`, the outcome in [5], in assay [6] and in assay [7] was “inactive” each time. The Potency result in assay [2] and in assay [3] was “inactive” throughout.
Turning to `COc1ccc(Cc2nccc3cc(OC)c(OC)cc23)cc1OC`, the activity was -10.8% in [8], -16.1% in assay [10] and -24.2% in [11]. In addition, in [9], the activity change, negative = inhibition was -7.19%. In addition, in [12], the Potency result was “inactive”.
Take `CC(C)C(=O)Nc1ncc(-c2cc(C(F)F)nn2-c2c(Cl)cccc2Cl)s1`: in [1], the Potency was 23 µM (active). Besides, the Potency result in [2], in assay [3] and in assay [4] was “inactive” in each case.
Take `COc1cc(N2CCC(N3CCN(C)CC3)CC2)ccc1Nc1ncnc(Nc2ccccc2S(=O)(=O)C(C)C)n1`: the Potency in assay [1] is 18.4 µM (active) and 10.5 µM (active). The Potency result in [2], in assay [3] and in [4] was “inactive” throughout.
For `CN[C@@H](C)C(=O)N[C@H]1CN(C(=O)CC(C)C)CC[C@H]2CC[C@@H](C(=O)NC(c3ccccc3)c3ccccc3)N2C1=O`, the Potency entry in assay [1], in assay [2], in assay [3] and in assay [4] was “inactive” throughout.
In the case of `CC(C)(C)c1cc(C(=O)O)c(NC(=O)Nc2ccc3[nH]ncc3c2)s1`, the Potency entry in [1], in [2] and in assay [3] was “inactive” in each case. Besides, the Potency in assay [4] is 16.9 µM (active).
Take `O=C1c2ccccc2-[n+]2ccc3c([nH]c4ccccc43)c21`: the Potency in [1] is 1.32 µM (active). The Potency result in assay [3] was “inactive”.
For `O=C(O)c1cc(O)c2c(c1)C(=O)c1cccc(O)c1C2=O`, in that order: “inactive” and “inactive”.
`CNC1CCC(N(Cc2cccc(-c3ccncc3)c2)C(=O)c2sc3c(F)ccc(F)c3c2Cl)CC1` (stereo not given): the Potency in [1] is 7.42 µM (active) and 8.17 µM (active). The Potency result in assay [2], in assay [3] and in assay [4] was “inactive” each time.
